Laboratory results reported in PubChem BioAssay.
Unmarked numbers belong to inactive results. Calls of active or inactive are those of the source. Cut-off read from the data, not from the text of the source, unless noted: active = inhibition above about 28%; inactive = the rest.

Experiments:
[1] = StAR promoter reporter inhibitors, counter-screen for LRH-1 inverse agonist project, cell-based, luminescence, high throughput (AID 651611); details: StAR promoter luciferase reporter counterscreen, at 3.6 µM, active compounds read high
[2] = biological target: Nuclear receptor subfamily 5 group A member 2 (Homo sapiens) (UniProt O00482); assay: NR5A2 activity suppression in reporter cells – cell-based, luminescence, confirmation (AID 651613; in the data active = inhibition above about 42%;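 note: HEK293T cells co-transfected with LRH-1 and StAR promoter luciferase reporter; 0% = vehicle wells and 100% = parental cells lacking receptor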); details: cell-based LRH-1 luciferase reporter, inverse agonism; at 3.6 µM; active compounds read high
Sequence of Nuclear receptor subfamily 5 group A member 2 (Homo sapiens) (O00482 whole entry, looked up): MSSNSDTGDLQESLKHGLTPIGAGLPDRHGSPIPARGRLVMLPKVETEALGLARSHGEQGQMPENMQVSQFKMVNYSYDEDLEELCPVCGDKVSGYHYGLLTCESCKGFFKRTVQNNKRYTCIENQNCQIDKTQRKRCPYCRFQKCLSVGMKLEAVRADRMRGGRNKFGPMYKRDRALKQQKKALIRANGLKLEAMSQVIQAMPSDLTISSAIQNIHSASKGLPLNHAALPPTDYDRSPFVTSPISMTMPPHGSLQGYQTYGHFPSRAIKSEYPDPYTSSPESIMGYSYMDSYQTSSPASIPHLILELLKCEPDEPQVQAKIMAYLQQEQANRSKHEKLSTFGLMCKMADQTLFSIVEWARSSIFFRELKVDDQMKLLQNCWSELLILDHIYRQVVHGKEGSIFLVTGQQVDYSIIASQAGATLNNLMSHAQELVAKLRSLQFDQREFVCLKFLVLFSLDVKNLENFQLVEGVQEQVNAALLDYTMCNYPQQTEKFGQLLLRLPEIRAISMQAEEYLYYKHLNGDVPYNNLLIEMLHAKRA

[3] = biological target: Steroidogenic factor 1 (Homo sapiens) (UniProt Q13285); assay: inverse agonism at SF1 nuclear receptor – cell-based, luminescence, high throughput, counter-screen for LRH-1 inverse agonist project (AID 651614; in the data active = inhibition above about 44%;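 note: cells cotransfected with StAR promoter reporter and SF1 expression vector; 0% = vehicle on cells with receptor and 100% = vehicle on cells lacking receptor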); details: cell-based SF1 luciferase reporter, at 3.6 µM, active compounds read high
Sequence of Steroidogenic factor 1 (Homo sapiens) (Q13285 whole entry, looked up, the tested form may be a part): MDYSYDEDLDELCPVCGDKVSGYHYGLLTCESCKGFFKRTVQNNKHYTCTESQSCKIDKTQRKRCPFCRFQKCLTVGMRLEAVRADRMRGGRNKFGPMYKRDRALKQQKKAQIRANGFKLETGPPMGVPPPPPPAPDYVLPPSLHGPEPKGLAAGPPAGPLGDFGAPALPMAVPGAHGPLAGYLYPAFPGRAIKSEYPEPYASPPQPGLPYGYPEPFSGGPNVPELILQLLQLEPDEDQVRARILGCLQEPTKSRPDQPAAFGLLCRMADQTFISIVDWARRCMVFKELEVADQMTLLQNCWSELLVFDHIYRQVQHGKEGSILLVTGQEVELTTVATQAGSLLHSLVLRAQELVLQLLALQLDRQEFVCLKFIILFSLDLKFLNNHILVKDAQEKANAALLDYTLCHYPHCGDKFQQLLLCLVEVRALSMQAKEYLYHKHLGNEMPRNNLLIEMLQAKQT

[4] = compounds suppressing VP16-driven luciferase signal – cell-based, luminescence, high throughput, counter-screen for LRH-1 inverse agonist project (AID 651615; in the data active = inhibition above about 33%); details: Gal4-VP16 luciferase reporter cells, at 3.6 µM, active compounds read high

Cc1cc([N+](=O)[O-])ccc1NC(=O)CSc1nnc(C)n1C
inhibition [1]: -1.6% | inhibition [2]: 60.6% (active) | inhibition [3]: 47.1% (active) | inhibition [4]: -3.16%

CCCCCCCN(C(=O)CCl)c1ccccc1C
inhibition [1]: 21% | inhibition [2]: 49.9% (active) | inhibition [3]: 42.9% (active) | inhibition [4]: -8.25%

CCN(CC)c1ccc(C2=NNC(=O)CC2C)cc1[N+](=O)[O-] (configuration not stated)
inhibition [1]: -14.3% | inhibition [2]: 17% | inhibition [3]: 21.7% | inhibition [4]: -1.3%

O=C(CSc1nc2cccc(F)c2c(=O)n1-c1ccccc1)Nc1ccc2c(c1)CCC2
inhibition [1]: 19.2% | inhibition [2]: 57.3% (active) | inhibition [3]: 57.5% (active) | inhibition [4]: -5.06%

COc1ccc(OC)c(C2=NS(=O)(=O)N(C)C(C(=O)Nc3ccc(C(C)=O)cc3)=C2)c1
inhibition [1]: 4.76% | inhibition [2]: 44.8% (active) | inhibition [3]: 45% (active) | inhibition [4]: -9.42%

CCOc1ccc(NC(=O)COC(=O)CC2CCCCC2)cc1
inhibition [1]: 9.8% | inhibition [2]: 44.4% (active) | inhibition [3]: 44.8% (active) | inhibition [4]: -6.37%

COc1cc2c(cc1OC)CN(C(=O)CN1CCN(S(=O)(=O)c3ccc(C)c(C)c3)CC1)CC2
inhibition [1]: 19.9% | inhibition [2]: 49.3% (active) | inhibition [3]: 45% (active) | inhibition [4]: 16.1%

Cc1no[n+]([O-])c1COc1ccccc1/C=N/n1nnnc1N
inhibition [1]: 7.3% | inhibition [2]: 48.8% (active) | inhibition [3]: 43% (active) | inhibition [4]: -13.9%

O=C(c1cccc(Cl)c1)N1CCCC(c2ccc(Cl)cc2)=N1
inhibition [1]: 2.78% | inhibition [2]: 49.8% (active) | inhibition [3]: 57.3% (active) | inhibition [4]: 3.04%

COc1ccc(NC(=O)CSc2ccc3c(c2)OCCO3)cc1
inhibition [1]: 2.27% | inhibition [2]: 63.5% (active) | inhibition [3]: 56.7% (active) | inhibition [4]: -4.1%

O=C(COc1ccc2c3c(c(=O)oc2c1)CCC3)NCc1ccncc1
inhibition [1]: 0.83% | inhibition [2]: 50% (active) | inhibition [3]: 41.4% | inhibition [4]: -2.51%

CCOc1cc(/C=N/n2nnnc2N)ccc1OCc1c(C)no[n+]1[O-]
inhibition [1]: 12.5% | inhibition [2]: 53.2% (active) | inhibition [3]: 56.4% (active) | inhibition [4]: -7.92%

CC(=O)COc1ccc2c(-c3cccc([N+](=O)[O-])c3)cc(=O)oc2c1
inhibition [1]: 7.05% | inhibition [2]: 67.2% (active) | inhibition [3]: 51.8% (active) | inhibition [4]: 0.45%

Cc1cc(OCC(=O)NC2CC2)c2c(C)cc(=O)oc2c1
inhibition [1]: 18.9% | inhibition [2]: 65.5% (active) | inhibition [3]: 58.2% (active) | inhibition [4]: -8.04%

COc1ccc(Oc2ccc(NC(=O)c3ccccc3C)cc2)cc1
inhibition [1]: 8.67% | inhibition [2]: 38.8% | inhibition [3]: 40.1% | inhibition [4]: -18.1%

CCCc1cc(=O)oc2cc(C)cc(OCC(=O)Nc3ccccn3)c12
inhibition [1]: 2.99% | inhibition [2]: 60.1% (active) | inhibition [3]: 61.8% (active) | inhibition [4]: 3.1%

O=C(Cn1cnc2c(nnn2-c2ccccc2)c1=O)NCCc1ccccc1
inhibition [1]: 13.4% | inhibition [2]: 50.9% (active) | inhibition [3]: 51% (active) | inhibition [4]: -7.88%

COc1ccc(C2=Nn3c(nnc3-c3ccccc3OC)SC2)cc1OC1CCOC1 (configuration not stated)
inhibition [1]: 54.4% (active) | inhibition [2]: 69.1% (active) | inhibition [3]: 71.1% (active) | inhibition [4]: 19.3%

Cc1ccc(NC(=O)COC(=O)C(NS(=O)(=O)c2ccc(Cl)cc2)C(C)O)c(Br)c1 (configuration not stated)
inhibition [1]: 3.18% | inhibition [2]: 55.3% (active) | inhibition [3]: 57.6% (active) | inhibition [4]: -12.9%

Cc1ccc(-c2cc(NC=O)c3ncc(-c4cnn(C)c4)n3c2)cc1
inhibition [1]: 50.1% (active) | inhibition [2]: 52% (active) | inhibition [3]: 64.3% (active) | inhibition [4]: -13.8%

Clc1ccc(Cn2ncc3c(NCc4ccccc4)ncnc32)cc1
inhibition [1]: 43.3% (active) | inhibition [2]: 59.4% (active) | inhibition [3]: 51.4% (active) | inhibition [4]: 14.4%

Cc1ccc(SCC(=O)Nc2ccc(N3CCOCC3)cc2)cc1C
inhibition [1]: -0.13% | inhibition [2]: 51.6% (active) | inhibition [3]: 47.2% (active) | inhibition [4]: -10.5%

CC(C)NC(=O)CN1CCN(C(=O)CCl)CC1
inhibition [1]: 1.19% | inhibition [2]: 52.8% (active) | inhibition [3]: 27.2% | inhibition [4]: 7.31%

O=[N+]([O-])c1cccc(-c2ccc(/C=N/NC(=S)NCc3ccco3)o2)c1
inhibition [1]: 10.6% | inhibition [2]: 48.5% (active) | inhibition [3]: 51.2% (active) | inhibition [4]: -3.67%

Cc1nn(Cc2ccc(Cl)cc2)c(C)c1NC(=O)c1noc2c1CCCCC2
inhibition [1]: 21% | inhibition [2]: 46.8% (active) | inhibition [3]: 54.7% (active) | inhibition [4]: 18.3%

Cc1onc(-c2ccccc2Cl)c1-c1nc(-c2ccccn2)no1
inhibition [1]: 17.1% | inhibition [2]: 67.3% (active) | inhibition [3]: 52.7% (active) | inhibition [4]: 7.63%

Cc1ccc(C)c(-c2cc(C(=O)N/N=C/c3cccnc3)c3ccccc3n2)c1
inhibition [1]: 9.19% | inhibition [2]: 51.1% (active) | inhibition [3]: 44.9% (active) | inhibition [4]: 5.29%

CCS(=O)(=O)N1Cc2cc(C(=O)NCC3CC3)nc(-c3cccc(-c4cccnc4)c3)c2[C@@H]1CCO
inhibition [1]: 8.53% | inhibition [2]: 47.6% (active) | inhibition [3]: 41.8% | inhibition [4]: -27.8%

COc1ccc(CNC(=O)O[C@@H]2C[C@H]3C(=O)N(c4ccccc4)C(=O)[C@H]3[C@@]3(CN(S(=O)(=O)c4ccc(C)cc4)C[C@H]3C)[C@@H]2O)cc1OC
inhibition [1]: 9.47% | inhibition [2]: 18.4% | inhibition [3]: 13.8% | inhibition [4]: 8.56%

O=C1C=C(NCCc2ccccc2)C2(CCCCC2)O1
inhibition [1]: 3.62% | inhibition [2]: 59.9% (active) | inhibition [3]: 49.5% (active) | inhibition [4]: -3.99%

CCn1c2ccccc2c2cc(/C=N/n3cn[nH]c3=S)ccc21
inhibition [1]: 4.27% | inhibition [2]: 28.1% | inhibition [3]: 34.3% | inhibition [4]: -3.24%

CCn1nnc(NC(=O)c2ccc([N+](=O)[O-])o2)n1
inhibition [1]: 10.3% | inhibition [2]: 57.8% (active) | inhibition [3]: 59.9% (active) | inhibition [4]: -13.8%

O=[N+]([O-])c1ccc(N2CCN(S(=O)(=O)c3ccccc3)CC2)cc1NCc1cccnc1
inhibition [1]: 6.64% | inhibition [2]: 61% (active) | inhibition [3]: 43.3% (active) | inhibition [4]: 14.6%

Oc1ccccc1-c1nc(NCC2CCCO2)c2ccccc2n1 (configuration not stated)
inhibition [1]: 26.3% | inhibition [2]: 66.2% (active) | inhibition [3]: 58% (active) | inhibition [4]: -8%

CCOC(=O)C(C)Oc1cccc2c(=O)n(CC(=O)Nc3ccc(OCC)cc3)ccc12 (configuration not stated)
inhibition [1]: 4.74% | inhibition [2]: 60.1% (active) | inhibition [3]: 58.8% (active) | inhibition [4]: -11.2%

O=C(NCc1cccc(C(F)(F)F)c1)c1cc(-c2ccccc2)nn1CC1CC(c2cccnc2)=NO1 (configuration not stated)
inhibition [1]: 13% | inhibition [2]: 36.4% | inhibition [3]: 32.1% | inhibition [4]: 6.07%

COc1cccc(C(C)(O)c2nc(-c3ccc(S(C)(=O)=O)cc3)cs2)c1 (configuration not stated)
inhibition [1]: 7.7% | inhibition [2]: 58.2% (active) | inhibition [3]: 62.1% (active) | inhibition [4]: 24%

Cc1cc(C)nc(NC(=O)c2ccc([N+](=O)[O-])o2)n1
inhibition [1]: 17.2% | inhibition [2]: 61.6% (active) | inhibition [3]: 53.4% (active) | inhibition [4]: -11.8%

CC(C)(Oc1ccc(Cl)cc1)C(=O)OCC(=O)NCCc1ccccc1
inhibition [1]: 10.5% | inhibition [2]: 45.2% (active) | inhibition [3]: 46.8% (active) | inhibition [4]: 4.06%

COc1ccccc1N1CCN(C(=O)CSc2nc3ccccc3o2)CC1
inhibition [1]: -10.2% | inhibition [2]: 30.2% | inhibition [3]: 35.1% | inhibition [4]: -19.8%

CCN1C(=O)c2cccc3c(N)ccc1c23
inhibition [1]: 33.4% (active) | inhibition [2]: 58.6% (active) | inhibition [3]: 46% (active) | inhibition [4]: -37.8%

COc1ccc(CN(C)C(=O)CCl)cc1
inhibition [1]: 14.9% | inhibition [2]: 53.5% (active) | inhibition [3]: 52.9% (active) | inhibition [4]: -5.19%

Cn1c2c(c(=O)n(C)c1=O)C(C(F)(F)F)(C(F)(F)F)N=C(CCC1CCCCC1)N2
inhibition [1]: 29.6% (active) | inhibition [2]: 41.9% (active) | inhibition [3]: 49.6% (active) | inhibition [4]: 41.1% (active)

CC(Nc1ncnc2sccc12)c1ccccc1 (configuration not stated)
inhibition [1]: 25.8% | inhibition [2]: 64.5% (active) | inhibition [3]: 64.9% (active) | inhibition [4]: 57.7% (active)

CC(=O)N1c2ccc(S(=O)(=O)N3CCC(C(=O)Nc4cccc(C)n4)CC3)cc2CC1C (configuration not stated)
inhibition [1]: 18% | inhibition [2]: 57.1% (active) | inhibition [3]: 54.1% (active) | inhibition [4]: 51.9% (active)

O=c1cc(C2CCCCC2)[nH]c(=O)[nH]1
inhibition [1]: 10.2% | inhibition [2]: 48.1% (active) | inhibition [3]: 48% (active) | inhibition [4]: 2.19%

CCCc1cc(=O)oc2cc(OCC(=O)N3CCN(C(=O)C4COc5ccccc5O4)CC3)ccc12 (configuration not stated)
inhibition [1]: 8.6% | inhibition [2]: 63.4% (active) | inhibition [3]: 55.5% (active) | inhibition [4]: 3.04%

CCNc1cc(N2CCCC2)ccc1[N+](=O)[O-]
inhibition [1]: 10.6% | inhibition [2]: 40.2% | inhibition [3]: 44% (active) | inhibition [4]: -8.79%

COCCNc1ccc([N+](=O)[O-])cc1C(=O)NC1CCCc2ccccc21 (configuration not stated)
inhibition [1]: 4.6% | inhibition [2]: 54.7% (active) | inhibition [3]: 53.5% (active) | inhibition [4]: 12.8%

Cc1ccccc1Nc1nc(-c2cccnc2)nc2ccccc12
inhibition [1]: 2.04% | inhibition [2]: 41.5% (active) | inhibition [3]: 33.2% | inhibition [4]: -10.5%

COc1ccc(NC(=O)CSc2nc(O)cc(=O)n2-c2ccccc2OC)cc1
inhibition [1]: 4.7% | inhibition [2]: 47.5% (active) | inhibition [3]: 38.3% | inhibition [4]: 2.37%

CS(=O)(=O)N1Cc2cc(C(=O)NCC3CC3)nc(-c3cccc(-c4cccnc4)c3)c2[C@@H]1CCO
inhibition [1]: 8.47% | inhibition [2]: 49.4% (active) | inhibition [3]: 47.5% (active) | inhibition [4]: -12.3%

CCOc1cc(/C=C2\C(=N)N3N=C(C)SC3=NC2=O)ccc1OCCOc1cccc(OC)c1
inhibition [1]: 10% | inhibition [2]: 39.7% | inhibition [3]: 40.2% | inhibition [4]: 6.87%
